We go through 16 molecules from PubChem BioAssay (NCATS).

Inconclusive results are not listed. A number with no mark means an inactive call. The source made the active and inactive calls. Calls follow the shape of the dose curve; as a rule, active = well fitted cell-killing curve with a large enough effect; inconclusive = small, poorly fitted or top-dose-only effect, or effect the other way; inactive = no such curve, though single readings can be large or run the other way.
Potency is read from the fitted curve at half-maximal effect.

A short description of this assay: Quantitative High-Throughput drug screen in 47 multiple myeloma cell lines against the NCATS MIPE library collection: OCIMY5_PLB cell viability assay (AID 1918988). Also: nearly all actives have a fitted effect of over 65% in size.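 As to viability, % of control: 100% = DMSO-treated wells and 0% = wells with media alone.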 The settings on record: OCI-MY5 myeloma viability, ATP luminescence, 48 h; series mostly up to 45.8 µM; viability, % of control: at the top concentration. Summed up: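 Viability after 48 h drug exposure was measured as ATP-dependent luminescence. Cells, 500 per well, sat at 37 °C under 5% CO2; DMSO wells set 100%, media-only wells 0%.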
As to `CCN(CC)CCn1c(=O)c(Cc2ccc(OC)cc2)nc2ccccc21`, the “viability, % of control” value was 120%.

Consider `CNS(=O)(=O)Cc1ccc2[nH]cc(CCN(C)C)c2c1`, for which the “viability, % of control” value was 148%.

In the case of `CCCOc1ccc(C(=O)OCCN(CC)CC)cc1N`, the “viability, % of control” value is 166%.

As for `C[C@@H]1C[C@H]2[C@@H]3CCC4=CC(=O)C=C[C@]4(C)[C@@]3(Cl)[C@@H](O)C[C@]2(C)[C@@]1(OC(=O)c1ccco1)C(=O)CCl`, the Potency was 16.6 µM (active).

In the case of `O=C(O)C1CCCN(CCC=C(c2ccccc2)c2ccccc2)C1` (stereo unspecified), the “viability, % of control” value is 161%.

In the case of `OC(Cn1cncn1)(Cn1cncn1)c1ccc(F)cc1F`, the “viability, % of control” value is 179%.

On to `COC(=O)Nc1nc2ccc(C(=O)c3ccccc3)cc2[nH]1`, for which the Potency is 0.418 µM (active).

On to `NC(=O)c1cccc(N)c1`, for which the “viability, % of control” value was 204%.

On to `CN(C)CCc1c[nH]c2ccc(CS(=O)(=O)N3CCCC3)cc12`, for which the “viability, % of control” value was 154%.

Turning to `CCN(C)C(=O)Oc1cccc([C@H](C)N(C)C)c1`, the “viability, % of control” value was 166%.

On to `CC[C@H](NC(C)C)[C@H](O)c1ccc(O)c2[nH]c(=O)ccc12`, for which the Potency was 0.0833 µM (active).

On to `CO[C@@H]1[C@@H](OC(N)=O)[C@@H](O)[C@H](Oc2ccc3c(O)c(NC(=O)c4ccc(O)c(CC=C(C)C)c4)c(=O)oc3c2C)OC1(C)C`, for which the Potency was 8.33 µM (active).

As to `O=P(O)(O)C(O)(Cc1cccnc1)P(=O)(O)O`, the “viability, % of control” value is 141%.

Consider `CC1=CC(=O)c2ccccc2C1=O`, for which the Potency was 16.6 µM (active).

For the molecule `CN1CCCC(n2nc(Cc3ccc(Cl)cc3)c3ccccc3c2=O)CC1` (stereo unspecified), the Potency is 1.18 µM (active).

Regarding `CC(C)Cn1cnc2c(N)nc3ccccc3c21`, the Potency is 16.6 µM (active).
